Test results taken from PubChem BioAssay AID1508601 (ICCB-Longwood Screening Facility, Harvard Medical School, 2020).
In all, about 5,700 compounds went through this assay and about 85 (1%) were called active. No stated cut-off is given here; in the data, active means p53-positive nuclei above about 36% (passing the limit was not always enough); inactive means the rest. Shown is part of a subset that was picked to be rich in actives.

What was measured:
[1] = nuclear p53 accumulation, HPV+ cells – imaging, p53-positive nuclei imaging, 24 h, 48 h (AID 1508601); settings: 24/48 h
[2] = target: Cellular tumor antigen p53 (Homo sapiens) (UniProt P04637); assay: as above; settings: 24/48 h, stronger effect = higher value
[3] = measured here: cell number at 24 h, concentration not given here
[4] = measured here: cell number at 48 h, concentration not given here
[5] = measured here: p53 positive nuclei at 24 h, concentration not given here
[6] = measured here: cell number at 24 h, Library stock concentration: 10 mM
[7] = measured here: cell number at 48 h, Library stock concentration: 10 mM
[8] = Library stock concentration: 10 mM
[9] = measured here: p53 positive nuclei at 24 h, Library stock concentration: 10 mM
[10] = measured here: cell number at 24 h, Library stock concentration: 80 uM
[11] = measured here: cell number at 24 h, Library stock concentration: 400 uM
[12] = measured here: cell number at 24 h, Library stock concentration: 2 mM
[13] = measured here: cell number at 48 h, Library stock concentration: 80 uM
[14] = measured here: cell number at 48 h, Library stock concentration: 400 uM
[15] = measured here: cell number at 48 h, Library stock concentration: 2 mM
[16] = Library stock concentration: 80 uM
[17] = Library stock concentration: 400 uM
[18] = Library stock concentration: 2 mM
[19] = measured here: p53 positive nuclei at 24 h, Library stock concentration: 80 uM
[20] = measured here: p53 positive nuclei at 24 h, Library stock concentration: 400 uM
[21] = measured here: p53 positive nuclei at 24 h, Library stock concentration: 2 mM

Sequence of Cellular tumor antigen p53 (Homo sapiens) (P04637 whole entry, looked up): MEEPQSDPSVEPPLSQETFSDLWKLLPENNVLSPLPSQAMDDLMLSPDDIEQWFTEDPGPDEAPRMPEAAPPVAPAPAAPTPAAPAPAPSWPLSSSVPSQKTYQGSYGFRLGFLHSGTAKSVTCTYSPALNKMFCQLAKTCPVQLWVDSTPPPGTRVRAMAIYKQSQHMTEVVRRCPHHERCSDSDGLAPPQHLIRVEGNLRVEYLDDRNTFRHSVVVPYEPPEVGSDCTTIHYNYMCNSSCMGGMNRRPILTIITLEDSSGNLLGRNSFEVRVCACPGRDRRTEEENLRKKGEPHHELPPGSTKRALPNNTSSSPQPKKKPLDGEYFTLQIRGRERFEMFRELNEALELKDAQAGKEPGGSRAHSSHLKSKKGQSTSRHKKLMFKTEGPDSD

## CC[C@@]1(O)C[C@H](O[C@H]2C[C@H](N(C)C)[C@H](O)[C@H](C)O2)c2c(cc3c(c2O)C(=O)c2c(O)cccc2C3=O)[C@H]1C(=O)OC
[1]; [3]
  nuclei count, normalised: 50.2%
[1]; [4]
  nuclei count, normalised: 38.4%
[2]; concentration not given here
  p53-positive nuclei, normalised: 27.4% (inactive)
[2]; [5]
  p53-positive nuclei, normalised: 16.3%

## CC[C@@]1(O)C[C@H](O)c2c(cc3c(c2O)C(=O)c2c(O)ccc(O)c2C3=O)[C@H]1C(=O)OC
[1]; [3]
  nuclei count, normalised: 83.7%
[1]; [4]
  nuclei count, normalised: 84%
[2]; concentration not given here
  p53-positive nuclei, normalised: 23.5% (inactive)
[2]; [5]
  p53-positive nuclei, normalised: 4.09%

## CC[C@@]1(O)C[C@H](O[C@H]2C[C@H](N(C)C)[C@H](O)[C@H](C)O2)c2c(cc3c(c2O)C(=O)c2c(O)ccc(O)c2C3=O)[C@H]1C(=O)OC
[1]; [3]
  nuclei count, normalised: 29.9%
[1]; [4]
  nuclei count, normalised: 15.5%
[2]; concentration not given here
  p53-positive nuclei, normalised: 92.8% (active)
[2]; [5]
  p53-positive nuclei, normalised: 88.5%

## CCCCC/C=C\C/C=C\C/C=C\C/C=C\CCCC(=O)Nc1cccc([N+](=O)[O-])c1
[1]; [3]
  nuclei count, normalised: 108%
[1]; [4]
  nuclei count, normalised: 112%
[2]; concentration not given here
  p53-positive nuclei, normalised: -0.154% (inactive)
[2]; [5]
  p53-positive nuclei, normalised: -0.0854%

## CN1CCC(N(C)CCC2CCOCC2)CC1
[1]; [3]
  nuclei count, normalised: 102%
[1]; [4]
  nuclei count, normalised: 105%
[2]; concentration not given here
  p53-positive nuclei, normalised: -0.0157% (inactive)
[2]; [5]
  p53-positive nuclei, normalised: -0.151%

## CN1C(=O)[C@@]23C[C@]4([C@]56C[C@@]78SS[C@@](CO)(C(=O)N7[C@@H]5Nc5ccccc56)N(C)C8=O)c5ccccc5N[C@H]4N2C(=O)[C@]1(CO)SS3
[1]; measured here: cell number at 24 h, Library stock concentration: 500 nM
  nuclei count, normalised: 119%
[1]; measured here: cell number at 24 h, Library stock concentration: 1.5 uM
  nuclei count, normalised: 109%
[1]; measured here: cell number at 24 h, Library stock concentration: 4.6 uM
  nuclei count, normalised: 104%
[1]; measured here: cell number at 24 h, Library stock concentration: 13.7 uM
  nuclei count, normalised: 98.9%
[1]; measured here: cell number at 24 h, Library stock concentration: 41 uM
  nuclei count, normalised: 67.2%
[1]; measured here: cell number at 24 h, Library stock concentration: 123 uM
  nuclei count, normalised: 42.7%
[1]; measured here: cell number at 24 h, Library stock concentration: 370 uM
  nuclei count, normalised: 46.4%
[1]; measured here: cell number at 24 h, Library stock concentration: 1.111 mM
  nuclei count, normalised: 36.8%
[1]; measured here: cell number at 24 h, Library stock concentration: 3.333 mM
  nuclei count, normalised: 34.9%
[1]; [6]
  nuclei count, normalised: 41.7%
[1]; measured here: cell number at 48 h, Library stock concentration: 500 nM
  nuclei count, normalised: 117%
[1]; measured here: cell number at 48 h, Library stock concentration: 1.5 uM
  nuclei count, normalised: 107%
[1]; measured here: cell number at 48 h, Library stock concentration: 4.6 uM
  nuclei count, normalised: 101%
[1]; measured here: cell number at 48 h, Library stock concentration: 13.7 uM
  nuclei count, normalised: 85.5%
[1]; measured here: cell number at 48 h, Library stock concentration: 41 uM
  nuclei count, normalised: 44.9%
[1]; measured here: cell number at 48 h, Library stock concentration: 123 uM
  nuclei count, normalised: 30.9%
[1]; measured here: cell number at 48 h, Library stock concentration: 370 uM
  nuclei count, normalised: 32.7%
[1]; measured here: cell number at 48 h, Library stock concentration: 1.111 mM
  nuclei count, normalised: 24.5%
[1]; measured here: cell number at 48 h, Library stock concentration: 3.333 mM
  nuclei count, normalised: 23.4%
[1]; [7]
  nuclei count, normalised: 27.3%
[2]; Library stock concentration: 500 nM
  p53-positive nuclei, normalised: 0.0843% (inactive)
[2]; Library stock concentration: 1.5 uM
  p53-positive nuclei, normalised: 0.192% (inactive)
[2]; Library stock concentration: 4.6 uM
  p53-positive nuclei, normalised: 0.185% (inactive)
[2]; Library stock concentration: 13.7 uM
  p53-positive nuclei, normalised: 1.67% (inactive)
[2]; Library stock concentration: 41 uM
  p53-positive nuclei, normalised: 83.6% (active)
[2]; Library stock concentration: 123 uM
  p53-positive nuclei, normalised: 95.7% (active)
[2]; Library stock concentration: 370 uM
  p53-positive nuclei, normalised: 94.5% (active)
[2]; Library stock concentration: 1.111 mM
  p53-positive nuclei, normalised: 72.8% (active)
[2]; Library stock concentration: 3.333 mM
  p53-positive nuclei, normalised: 12.8% (inactive)
[2]; [8]
  p53-positive nuclei, normalised: 7.98% (inactive)
[2]; measured here: p53 positive nuclei at 24 h, Library stock concentration: 500 nM
  p53-positive nuclei, normalised: -0.114%
[2]; measured here: p53 positive nuclei at 24 h, Library stock concentration: 1.5 uM
  p53-positive nuclei, normalised: -0.173%
[2]; measured here: p53 positive nuclei at 24 h, Library stock concentration: 4.6 uM
  p53-positive nuclei, normalised: 0.0127%
[2]; measured here: p53 positive nuclei at 24 h, Library stock concentration: 13.7 uM
  p53-positive nuclei, normalised: 13.4%
[2]; measured here: p53 positive nuclei at 24 h, Library stock concentration: 41 uM
  p53-positive nuclei, normalised: 101%
[2]; measured here: p53 positive nuclei at 24 h, Library stock concentration: 123 uM
  p53-positive nuclei, normalised: 116%
[2]; measured here: p53 positive nuclei at 24 h, Library stock concentration: 370 uM
  p53-positive nuclei, normalised: 117%
[2]; measured here: p53 positive nuclei at 24 h, Library stock concentration: 1.111 mM
  p53-positive nuclei, normalised: 105%
[2]; measured here: p53 positive nuclei at 24 h, Library stock concentration: 3.333 mM
  p53-positive nuclei, normalised: 30.1%
[2]; [9]
  p53-positive nuclei, normalised: 12.6%

## NCCc1ccccc1Br
[1]; [10]
  nuclei count, normalised: 86.4%
[1]; [11]
  nuclei count, normalised: 90.6%
[1]; [12]
  nuclei count, normalised: 89.9%
[1]; [6]
  nuclei count, normalised: 98.5%
[1]; [13]
  nuclei count, normalised: 92.2%
[1]; [14]
  nuclei count, normalised: 90.8%
[1]; [15]
  nuclei count, normalised: 95%
[1]; [7]
  nuclei count, normalised: 98.1%
[2]; [16]
  p53-positive nuclei, normalised: 0.0704% (inactive)
[2]; [17]
  p53-positive nuclei, normalised: 0.0834% (inactive)
[2]; [18]
  p53-positive nuclei, normalised: 0.0298% (inactive)
[2]; [8]
  p53-positive nuclei, normalised: 0.0211% (inactive)
[2]; [19]
  p53-positive nuclei, normalised: 0.101%
[2]; [20]
  p53-positive nuclei, normalised: 0.248%
[2]; [21]
  p53-positive nuclei, normalised: -0.0657%
[2]; [9]
  p53-positive nuclei, normalised: -0.0492%

## CN1CCC(C(=O)c2cccc(NC(=O)c3c(F)cc(F)cc3F)n2)CC1
[1]; [10]
  nuclei count, normalised: 126%
[1]; [11]
  nuclei count, normalised: 115%
[1]; [12]
  nuclei count, normalised: 121%
[1]; [6]
  nuclei count, normalised: 116%
[1]; [13]
  nuclei count, normalised: 118%
[1]; [14]
  nuclei count, normalised: 108%
[1]; [15]
  nuclei count, normalised: 108%
[1]; [7]
  nuclei count, normalised: 105%
[2]; [16]
  p53-positive nuclei, normalised: -0.0182% (inactive)
[2]; [17]
  p53-positive nuclei, normalised: -0.00116% (inactive)
[2]; [18]
  p53-positive nuclei, normalised: -0.0434% (inactive)
[2]; [8]
  p53-positive nuclei, normalised: -0.0859% (inactive)
[2]; [19]
  p53-positive nuclei, normalised: -0.0846%
[2]; [20]
  p53-positive nuclei, normalised: 0.109%
[2]; [21]
  p53-positive nuclei, normalised: 0.0583%
[2]; [9]
  p53-positive nuclei, normalised: -0.136%
